# Results reported in PubChem BioAssay (NCATS).
# Results filed as inconclusive are left out. Where a call stands in place of a potency, no number is given. Values without a mark were called inactive. Calls of active or inactive are those of the source. The call rests on the fitted dose curve.
# Test: Primary qHTS for inhibitors of SARS-S pseudo-typed particle cell entry (AID 1479145); further: nearly all actives have a fitted effect of over 45% in size; further: potency means the concentration at half of the fitted maximal effect
# Conditions: SARS-S pseudotyped particle cell entry, luciferase reporter; series mostly up to 57.1 µM
row,Structure (SMILES),Potency
1,CCN(CC)c1ccc(C(=C2C=CC(=[N+](CC)CC)C=C2)c2cc(S(=O)(=O)O)ccc2S(=O)(=O)[O-])cc1,inactive
2,CNC(=O)c1ccc(N2C(=S)N(c3ccc(C#N)c(C(F)(F)F)c3)C(=O)C2(C)C)cc1F,8.91 µM (active)
3,CNC(=O)c1cc(Oc2ccc(NC(=O)Nc3ccc(Cl)c(C(F)(F)F)c3)c(F)c2)ccn1,14.1 µM (active)
4,C[C@H](CN1CCCC1)C(=O)c1ccc(C(F)(F)F)cc1,inactive
5,Cc1ccc(C(=O)Nc2ccc(CN3CCN(C)CC3)c(C(F)(F)F)c2)cc1C#Cc1cnc2cccnn12,3.55 µM (active)
6,CC(C)C[C@H](NC(=O)CNC(=O)c1cc(Cl)ccc1Cl)B(O)O,inactive
7,CC1=C(C/C=C(\C)CCC[C@H](C)CCC[C@H](C)CCCC(C)C)C(=O)c2ccccc2C1=O,inactive

# Test: Primary qHTS for Huh7 cytotoxicity: counterscreen for inhibitors of MERS-S pseudotyped particle cell entry (AID 1479147)
# Conditions: cell viability read-out; series mostly up to 57.1 µM
Structure (SMILES),Potency,outcome
C#CC(C)(CC)OC(=O)c1ccccc1C(=O)O (stereo not drawn),inactive,
Cc1ccccc1N=Nc1ccc(N=Nc2c(O)ccc3ccccc23)c(C)c1,inactive,
CNC(=O)c1ccc(N2C(=S)N(c3ccc(C#N)c(C(F)(F)F)c3)C(=O)C2(C)C)cc1F,inactive,
Cc1nnc(C(C)C)n1C1CC2CCC(C1)N2CC[C@H](NC(=O)C1CCC(F)(F)CC1)c1ccccc1 (stereo partly drawn),inactive,
CNC(=O)c1cc(Oc2ccc(NC(=O)Nc3ccc(Cl)c(C(F)(F)F)c3)c(F)c2)ccn1,inactive,
CC(C)(C)C(O)/C=C/c1ccc2c(c1)OCO2 (stereo not drawn),inactive,
CC(=O)N[C@@H](Cc1ccc(O)cc1)C(=O)O,inactive,
CCCOC(=O)c1ccc(O)cc1,inactive,
Cn1cncc1[C@@](N)(c1ccc(Cl)cc1)c1ccc2c(c1)c(-c1cccc(Cl)c1)cc(=O)n2C,inactive,
C[C@H](CN1CCCC1)C(=O)c1ccc(C(F)(F)F)cc1,inactive,
CC(C)(C)c1cc(C(C)(C)C)c(NC(=O)c2c[nH]c3ccccc3c2=O)cc1O,inactive,
Cc1c(C(=O)Nc2ccc(N3C[C@@H](C)O[C@@H](C)C3)nc2)cccc1-c1ccc(OC(F)(F)F)cc1,inactive,
C[C@@H](N)C(=O)O,inactive,
CCOP(=O)(OCC)C(C)NC(=O)N(CCCl)N=O (stereo not drawn),inactive,
Oc1c(I)cc(I)c2cccnc12,inactive,
CS(=O)(=O)Nc1ccc([N+](=O)[O-])cc1Oc1ccccc1,inactive,
N#CC[C@H](C1CCCC1)n1cc(-c2ncnc3[nH]ccc23)cn1,inactive,
O=C(c1cc(Cc2n[nH]c(=O)c3ccccc23)ccc1F)N1CCN(C(=O)C2CC2)CC1,inactive,
COc1cc2nccc(Oc3ccc(NC(=O)C4(C(=O)Nc5ccc(F)cc5)CC4)cc3)c2cc1OC,inactive,
COc1cc2c(cc1OC)CC(=O)N(CCCN(C)C[C@H]1Cc3cc(OC)c(OC)cc31)CC2,inactive,
Clc1ccccc1CN1CCc2sccc2C1,inactive,
CCOc1cc2ncc(C#N)c(Nc3ccc(OCc4ccccn4)c(Cl)c3)c2cc1NC(=O)/C=C/CN(C)C,,inactive [at 11.4 µM]
Cc1cn(-c2cc(NC(=O)c3ccc(C)c(Nc4nccc(-c5cccnc5)n4)c3)cc(C(F)(F)F)c2)cn1,inactive,
CC[C@H](Nc1ncnc2nc[nH]c12)c1nc2cccc(F)c2c(=O)n1-c1ccccc1,inactive,
Cc1cc(C(=O)NNCc2ccccc2)no1,inactive,
CC1=C(C/C=C(\C)CCC[C@H](C)CCC[C@H](C)CCCC(C)C)C(=O)c2ccccc2C1=O,inactive,
CCCS(=O)(=O)Nc1ccc(F)c(C(=O)c2c[nH]c3ncc(-c4ccc(Cl)cc4)cc23)c1F,inactive,
C[C@@H]1CCN(C(=O)CC#N)C[C@@H]1N(C)c1ncnc2[nH]ccc12,inactive,
CC(C)CCCC(C)CCCC(C)CCCCC(C)CCCC(C)CCCC(C)C (stereo not drawn),inactive,

# Test: Primary qHTS for inhibitors of MERS-S pseudo-typed particle cell entry (AID 1479149); further: nearly all actives have a fitted effect of over 60% in size; further: potency means the concentration at half of the fitted maximal effect
# Conditions: MERS-S pseudotyped particle entry, luciferase; series mostly up to 57.1 µM
Structure (SMILES),Potency,"activity change, negative = inhibition"
CCN(CC)c1ccc(C(=C2C=CC(=[N+](CC)CC)C=C2)c2cc(S(=O)(=O)O)ccc2S(=O)(=O)[O-])cc1,inactive,
C#CC(C)(CC)OC(=O)c1ccccc1C(=O)O (stereo not drawn),inactive,
Cc1ccccc1N=Nc1ccc(N=Nc2c(O)ccc3ccccc23)c(C)c1,inactive,
Cc1nnc(C(C)C)n1C1CC2CCC(C1)N2CC[C@H](NC(=O)C1CCC(F)(F)CC1)c1ccccc1 (stereo partly drawn),inactive,
CC(C)(C)C(O)/C=C/c1ccc2c(c1)OCO2 (stereo not drawn),inactive,
CC(=O)N[C@@H](Cc1ccc(O)cc1)C(=O)O,inactive,
CCCOC(=O)c1ccc(O)cc1,inactive,
CC(C)(C)c1cc(C(C)(C)C)c(NC(=O)c2c[nH]c3ccccc3c2=O)cc1O,inactive,
Cc1c(C(=O)Nc2ccc(N3C[C@@H](C)O[C@@H](C)C3)nc2)cccc1-c1ccc(OC(F)(F)F)cc1,20 µM (active),
C[C@@H](N)C(=O)O,inactive,
CCOP(=O)(OCC)C(C)NC(=O)N(CCCl)N=O (stereo not drawn),inactive,
CC(C)C[C@H](NC(=O)CNC(=O)c1cc(Cl)ccc1Cl)B(O)O,0.794 µM (active),
CS(=O)(=O)Nc1ccc([N+](=O)[O-])cc1Oc1ccccc1,inactive,
N#CC[C@H](C1CCCC1)n1cc(-c2ncnc3[nH]ccc23)cn1,inactive,
COc1cc2c(cc1OC)CC(=O)N(CCCN(C)C[C@H]1Cc3cc(OC)c(OC)cc31)CC2,inactive,
Clc1ccccc1CN1CCc2sccc2C1,inactive,
CCOc1cc2ncc(C#N)c(Nc3ccc(OCc4ccccn4)c(Cl)c3)c2cc1NC(=O)/C=C/CN(C)C,,-11.6% [at 11.4 µM]
Cc1cn(-c2cc(NC(=O)c3ccc(C)c(Nc4nccc(-c5cccnc5)n4)c3)cc(C(F)(F)F)c2)cn1,inactive,
CC[C@H](Nc1ncnc2nc[nH]c12)c1nc2cccc(F)c2c(=O)n1-c1ccccc1,inactive,
Cc1cc(C(=O)NNCc2ccccc2)no1,inactive,
C[C@@H]1CCN(C(=O)CC#N)C[C@@H]1N(C)c1ncnc2[nH]ccc12,inactive,
CC(C)CCCC(C)CCCC(C)CCCCC(C)CCCC(C)CCCC(C)C (stereo not drawn),inactive,
